Experimental data: PubChem BioAssay AID1434 (Sanford-Burnham Center for Chemical Genomics, 2008)
Out of some 220,000 compounds screened, about 1,600 (0.73%) were called active. The sample holds actives, similar compounds and a random draw of the others, so the mix is not that of the screen.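 How the source made its calls: active means mean inhibition across duplicate retests at 20 µM reaching about 50% (limit read from the data); inactive means the rest, inconclusive results apart.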

Target: Runt-related transcription factor 1 (Homo sapiens) + Core-binding factor subunit beta (Homo sapiens) (UniProt Q01196+Q13951)
Assay: inhibitors of RUNX1 Runt–CBFb-SMMHC binding, primary screen, biochemical, FRET, Cerulean-Runt, Venus-CBFb-SMMHC, uHTS (AID 1434);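 further: 0% = DMSO wells and 100% = wells with excess untagged CBFb-SMMHC; inhibitors lower the FRET ratio by blocking Runt binding to CBFb-SMMHC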
Conditions: Cerulean-Runt/Venus-CBFb-SMMHC FRET ratio 530/480, 1 h, at 20 µM, stronger effect = higher value

Sequence of Runt-related transcription factor 1 (Homo sapiens) + Core-binding factor subunit beta (Homo sapiens) (Q01196 whole entry, looked up): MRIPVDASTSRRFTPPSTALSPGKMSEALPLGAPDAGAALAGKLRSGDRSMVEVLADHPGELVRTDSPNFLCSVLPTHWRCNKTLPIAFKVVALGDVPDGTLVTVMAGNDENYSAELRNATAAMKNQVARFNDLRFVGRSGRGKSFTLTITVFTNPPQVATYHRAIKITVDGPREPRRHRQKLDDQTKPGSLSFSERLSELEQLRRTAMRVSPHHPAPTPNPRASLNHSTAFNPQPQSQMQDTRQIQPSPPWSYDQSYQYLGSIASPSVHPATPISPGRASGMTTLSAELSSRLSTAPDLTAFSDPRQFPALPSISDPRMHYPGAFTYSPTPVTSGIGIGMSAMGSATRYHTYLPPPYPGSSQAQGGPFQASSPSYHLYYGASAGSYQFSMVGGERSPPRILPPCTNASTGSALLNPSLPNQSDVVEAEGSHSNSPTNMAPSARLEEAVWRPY
Sequence of Runt-related transcription factor 1 (Homo sapiens) + Core-binding factor subunit beta (Homo sapiens) (Q13951 whole entry, looked up): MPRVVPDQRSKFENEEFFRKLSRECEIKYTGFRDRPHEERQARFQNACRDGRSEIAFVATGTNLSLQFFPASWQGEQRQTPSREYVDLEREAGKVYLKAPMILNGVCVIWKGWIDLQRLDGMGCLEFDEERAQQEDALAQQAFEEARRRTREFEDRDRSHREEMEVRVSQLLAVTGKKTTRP

SMILES | inhibition | inhibition (retest duplicate average)
CCOC(=O)c1cc2c(=O)n3ccccc3nc2n(CC(C)C)c1=NC(=O)c1c(-c2c(F)cccc2Cl)noc1C | 81% (active) | 58.3%
CC(C)NC(=O)C(=O)NCCCOC(C)C | -0.3% (inactive) | –
COc1ccc(Cc2nnc(NC(=O)c3cc(OC)c(OC)c(OC)c3)s2)cc1OC | -2% (inactive) | –
CCOc1cc(NC(=O)CCl)c(OCC)cc1NC(C)=O | 1.1% (inactive) | –
C/C(=N/OC(=O)c1c(-c2c(F)cccc2Cl)noc1C)c1cnccn1 | 0.1% (inactive) | –
CCCCN1C(=O)/C(=C/C=C2/C=Cc3ccccc3N2CC)SC1=S | -1.7% (inactive) | –
O=C(CNC(=O)OCc1ccccc1)Oc1cc2oc(=O)cc(-c3ccccc3)c2cc1Cl | 78.7% (active) | 71.5%
COc1ccc(CNC(=O)c2cc3c(=O)n4ccccc4nc3n(CC3CCCO3)c2=N)cc1 (stereo not drawn) | 92.1% (active) | 159%
CC(=O)Oc1ccc2c(C)c(CC(C)O)c(=O)oc2c1 (stereo not drawn) | 119% (active) | 116%
Cc1cc(C)nc(SC2CCCCC2NS(=O)(=O)c2ccc(Cl)cc2)n1 (stereo not drawn) | 2% (inactive) | –
CCOC(=O)c1cc2n(c1N)-c1ccccc1C2=O | 2.2% (inactive) | –
CC(C)(C)OC(=O)c1c(N)n(CCCN2CCCC2=O)c2nc3ccccc3nc12 | 124% (active) | 142%
COc1ccc(N2C(=O)C(O)C2c2ccc(C)cc2)cc1 (stereo not drawn) | 1.6% (inactive) | –
CC(=O)Cc1nsc(NC(=O)c2ccc(Cl)cc2Cl)n1 | -0.9% (inactive) | –
Cc1cc(NCc2ccco2)n2c(nc3ccccc32)c1C#N | 86.1% (active) | 66%
Cc1cc(NC(C)C)n2c(nc3ccccc32)c1C#N | 31% (inactive) | –
O=[N+]([O-])c1ccc(N2CCNCC2)cc1NCc1cccnc1 | -3.2% (inactive) | –
O=C(COC(=O)/C=C/c1cccc(Cl)c1)NCCc1ccccc1 | 0.9% (inactive) | –
Cc1cc(C)c2nc(N3CCCC3)c(C#N)cc2c1 | 65% (active) | 86.1%
O=C(CCc1n[nH]c(=O)[nH]c1=O)N/N=C/c1ccc(Br)o1 | -0.8% (inactive) | –
Cc1cc(C)c(C#N)c(SCc2[nH]nc3c2C(c2ccccc2)C(C#N)=C(N)O3)n1 (stereo not drawn) | -0.2% (inactive) | –

SMILES | inhibition | inhibition (retest duplicate average)
O=C1OC(/C=C/c2ccccc2)=NC/1=C/c1ccco1 | -22.3% (inactive) | –
Cc1cc(C)n(C(=O)CCNC(=O)c2ccccc2Cl)n1 | 8.8% (inactive) | –
COc1ccc(CCNC(=O)CCn2c(=O)c3ccccc3n(CC(=O)NCC3CCCO3)c2=O)cc1OC (stereo not drawn) | -0.3% (inactive) | –
CCc1ccc2oc(=O)cc(CN3CCCCC3C)c2c1 (stereo not drawn) | -0.5% (inactive) | –
Cc1onc(-c2c(Cl)cccc2Cl)c1C(=O)NNC(=O)c1c(-c2c(Cl)cccc2Cl)noc1C | -0.1% (inactive) | –
CNC(=O)C(NC(=O)c1ccccc1)=C(C)C | -2.9% (inactive) | –
CC(C)Oc1c(Br)cc(Br)cc1/C=N/NC(N)=S | -0.8% (inactive) | –
NC(=O)C1(C(N)=O)OC1c1ccc(Cl)cc1Cl (stereo not drawn) | 1% (inactive) | –
CCOC(=O)CNC(=O)CSc1nnc(COc2ccc(Cl)cc2)n1CC | 2.7% (inactive) | –
Cc1cccc(NC(=S)NCc2ccc3[nH]c4c(c3c2)CCCC4)c1 | -0.9% (inactive) | –
CSc1nc(N)c(C#N)c(-c2ccccc2Cl)c1C#N | 2% (inactive) | –
Cc1cc(Cl)ccc1NNC(=O)c1snnc1C | -2.5% (inactive) | –
Cc1cccn2c(=O)c3cc(C#N)c(=O)n(CCCN4CCOCC4)c3nc12 | 61.6% (active) | 71.6%
COc1ccccc1N1N=C(c2cccs2)CC1c1ccccc1 (stereo not drawn) | 48% (inactive) | –
O=C(CN1CCc2ccccc21)NC(c1ccccc1)c1ccccc1 | -0.8% (inactive) | –
COc1ccc2c(c1)CCc1cn3ncc(C#N)c3nc1-2 | 89.1% (active) | 74.1%
COC(=O)Cc1cc(=O)oc2c(C)c(O)ccc12 | 77.6% (active) | 71.5%
N/C(=N\OC(=O)CC1CCCCC1)c1ccccc1 | 3.7% (inactive) | –
CCc1ccc(NC(=O)CSc2nc3ccccc3c(=O)n2CCN2CCOCC2)cc1 | -3.7% (inactive) | –
COc1cccc2sc(NNC(=O)c3nc4ccccc4s3)nc12 | 3.6% (inactive) | –
Cc1ccc(C2Nc3ccccc3C(=O)N2CCN2CCNC2=O)cc1 (stereo not drawn) | 2.4% (inactive) | –

SMILES | inhibition | inhibition (retest duplicate average)
CN1OC(COC(=O)c2ccc(Cl)cc2)CC1c1ccccc1 (stereo not drawn) | 3.2% (inactive) | –
CN1CCNC(=O)C1CC(=O)N1CC=C(c2ccc(F)cc2)CC1 (stereo not drawn) | -7.4% (inactive) | –
Cc1cc(=O)[nH]c2nnnn12 | -4.2% (inactive) | –
CCn1c(=N)c(S(=O)(=O)c2ccc(F)cc2)cc2c(=O)n3ccccc3nc21 | -20.7% (inactive) | –
COc1ccc(CCn2c(-c3ccco3)nc3nc4ccccc4nc32)cc1OC | -7.1% (inactive) | –
COc1ccc(CCN=C2SCC(=O)N2Cc2ccccc2)cc1OC | -0.6% (inactive) | –
CCCN1C2=C(C(=O)CCC2)C(c2ccc(O)c(Br)c2)C2=C1CCCC2=O | 118% (active) | 118%
COc1ccc2oc(=O)c(C(=O)O)cc2c1 | 1.6% (inactive) | –
CC(=O)COc1ccc2c(-c3ccccc3)cc(=O)oc2c1 | 3.8% (inactive) | –
O=C(Nc1nccs1)c1cc(S(=O)(=O)N2CCOCC2)c(Cl)cc1Cl | -1% (inactive) | –
Cc1ccc(Cn2c(C)nc3c(c2=O)c2nc4ccccc4nc2n3Cc2ccco2)cc1 | 46.8% (inactive) | –
Cc1cc(C)c(C#N)c(N2CCC(C(N)=O)CC2)n1 | 3% (inactive) | –
O=C(NCCN1CCOCC1)c1ccc2c(c1)ncn2C1CCCC1 | 0.2% (inactive) | –
CC(=O)Nc1cccc([N+](=O)[O-])c1 | 0.2% (inactive) | –
CCC(C)(C)n1nnnc1C(c1cccs1)N1CCN(Cc2ccccc2)CC1 (stereo not drawn) | 3.1% (inactive) | –
Cc1cc(C)c2nc3nc(C)cc(C)c3c(N)c2c1 | 60.1% (active) | 71.5%
Cc1ccc(S(=O)(=O)c2c(N)n(C)c3nc4ccccc4nc23)cc1 | 22% (inactive) | –
CCc1ccc(C(=O)OCC(=O)NCC(F)(F)F)cc1 | -1.7% (inactive) | –
CCc1ccc(NC(=O)Nc2ccncc2)cc1 | -0.3% (inactive) | –
